This note sets out measurements from the supplement of paper PMC10941209.

Values without a mark were called inactive.

For the experiment, the system named is Toxoplasma gondii RH 2F1 tachyzoites (intracellular in HFF). As to the kind of experiment: parasite survival relative to DMSO control; higher = less antiparasitic activity, active = 20 or less. As to conditions: 1 µM; 72 h. In outline:
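Survival is the β-galactosidase-derived signal from intracellular Toxoplasma gondii RH-2F1 tachyzoites, expressed as a percentage of infected wells treated with DMSO. HFF cells (5 × 10^3 cells/well, 96-well plates) were infected with 5 × 10^3 parasites in D2 medium for 3 h and then treated with compound at 1 μM for 72 h at 37°C in 5% CO2. After lysis, CPRG was added and absorbance at 570 nm was read at 30 min, with 2 or more biological replicates.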
As for `NC(=O)c1cnccn1`, the parasite survival is 52.5%.

For the compound `Cc1nc(-c2ccc(C3N(C)c4ccc(F)cc4C(=O)N3c3ccccc3)s2)cs1` (centres undefined), the parasite survival was 59.2%.

For `CCN(CC)S(=O)(=O)c1ccc(Cl)c(C(=O)Nc2sc3c(c2C#N)CCCC3)c1`, the parasite survival is 44%.

For `O=C(N[C@H](Cc1cccc2ccccc12)C(=O)NCCc1c[nH]cn1)C1Cc2ccccc2C1`, the parasite survival was 33.7%.

With `COc1ccc(C2CNC(=O)C2)cc1OC1CCCC1` (centres undefined), the parasite survival was 69.8%.

Consider `CC(=O)N1c2ccccc2NC2=C(C(=O)CC(C)(C)C2)C1c1ccc(OCc2ccccc2)cc1` (centres undefined), for which the parasite survival is 46.7%.

As for `Cc1cc(C)n2nc(C(=O)NS(=O)(=O)c3c(C)cccc3OC(F)(F)F)nc2n1`, the parasite survival was 45.7%.

Turning to `O=C(O)c1sccc1S(=O)(=O)n1ccc2cc(Br)ccc21`, the parasite survival was 66.8%.

In the case of `COc1ccccc1CN[C@H]1C2CCN(CC2)[C@H]1C(c1ccccc1)c1ccccc1`, the parasite survival is 37.5%.

`O=C(N[C@H](CCS)C(=O)N[C@H](Cc1ccccc1)C(=O)O)c1cc2ccccc2[nH]1`: the parasite survival is 45.8%.

Turning to `O=C(O)[C@H]1C2CCC(CC2)[C@@H]1Nc1nc(-c2c[nH]c3ncc(F)cc23)ncc1F`, the parasite survival was 44.8%.

As to `COc1cc2c(O)c3c(c(-c4ccc5c(c4)OCO5)c2cc1OC)C(=O)OC3`, the parasite survival was 46.1%.

On to `FC(F)(F)c1cc(C(F)(F)F)c2ccc3nc(-c4nnco4)cn3c2n1`, for which the parasite survival is 77.8%.

On to `Cc1nc2ccc(Cl)cc2c(-c2ccccc2)c1CC(=O)O`, for which the parasite survival is 79.3%.

Turning to `CC(C)(C)OC(=O)NCc1ccc(C(=O)N[C@H]2CCOC2=O)cc1`, the parasite survival was 35%.

In the case of `N=C(N)c1ccc(COc2ccc(Cl)cc2)cc1`, the parasite survival was 54.6%.

For `CCc1cc(CCC(=O)Nc2ccccc2O)c(O)nc1C`, the parasite survival is 70.1%.

Turning to `CCCC(=O)OCCc1ccccc1`, the parasite survival was 57%.

Turning to `O=C(O)/C=C/C=C/c1cccc(Oc2cc(Cl)cc(Cl)c2)c1`, the parasite survival was 36.2%.

In the case of `O=S(=O)(Nc1cccc2cccnc12)c1ccccc1`, the parasite survival is 24.5%.

As to `Cn1cncc1[C@@](N)(c1ccc(Cl)cc1)c1ccc2c(c1)c(-c1cccc(Cl)c1)cc(=O)n2C`, the parasite survival was 59.1%.

Consider `NC(=O)c1c(N)sc2c1CCCCC2`, for which the parasite survival is 48.8%.

On to `CCOC(=O)N1CCN(c2ccc(Cl)cc2)CC1`, for which the parasite survival is 54.3%.

For the compound `CCc1nc2ccc(Cl)cn2c1C(=O)NCc1ccc(N2CCC(c3ccc(OC(F)(F)F)cc3)CC2)cc1`, the parasite survival was 28.9%.
